From PubChem BioAssay come the findings set out here.

Molecules are shown by their SMILES. Activity calls are given as the source filed them. No rule for the calls is given here.

One assay deals with Botulinum neurotoxin type F light chain protease (Clostridium botulinum). Briefly: Clostridium botulinum type F light chain protease inhibitors, microsphere substrate cleavage, validation (AID 588459). The settings on record: multiplex microsphere protease substrate cleavage assay, flow cytometry; at 10 µM; stronger effect = higher value. In general terms: In flow cytometry, cells or beads pass a laser one at a time.
Take `Cc1cc(NS(=O)(=O)c2ccc(N)cc2)no1`: the inhibition (in general, the drop in the measured response relative to a control, in per cent) is 0% (inactive).

As to `Cc1ccc2c(c1)C1OCCC1C1N2C(=O)C2C(C(=O)O)C3C=CC21O3` (stereo not drawn), the inhibition was -1.8% (inactive).

Consider `COc1ccc(C=O)c(OC)c1`, for which the inhibition is -0.3% (inactive).

For the compound `CCNC1=C(Cl)C(=O)c2ccccc2C1=O`, the inhibition is 1.2% (inactive).

For `CC(=O)NC1C(OCc2ccccc2)OC(COC(C)=O)C(OC(C)=O)C1OC(C)=O` (stereo not drawn), the inhibition is -1.4% (inactive).

Take `O=P(c1ccccc1)(c1ccccc1)c1nc(-c2ccc(Cl)cc2)oc1N1CCOCC1`: the inhibition was -1% (inactive).

For the compound `COc1cc(C=NCC2OCCc3ccccc32)cc(OC)c1` (stereo not drawn), the inhibition was 5.8% (inactive).

For `COc1ccc2c3c([nH]c2c1)C1(NCC3)C(=O)Nc2ccccc21` (stereo not drawn), the inhibition was -3% (inactive).

Consider `C[C@]12CCC(=O)C=C1CC[C@@H]1[C@@H]2[C@@H](O)C[C@@]2(C)[C@H]1CC[C@]2(O)C(=O)COC(=O)CCC(=O)O`, for which the inhibition was 1.7% (inactive).

`COc1cc(C2NCCc3c2[nH]c2ccccc32)ccc1OC(C)C` (stereo not drawn): the inhibition is 1.4% (inactive).

In the case of `CC(=O)OCC(=O)[C@@]1(O)[C@H](C)C[C@H]2[C@@H]3CCC4=CC(=O)C=C[C@]4(C)[C@@]3(F)[C@@H](O)C[C@@]21C`, the inhibition was 3% (inactive).

For the compound `OC(C#CCN1CCCC1)(c1ccccc1)c1cccnc1` (stereo not drawn), the inhibition was -1% (inactive).

Regarding `CC(NC(=O)c1ccc(OC2CCN(Cc3ccccn3)CC2)cc1)c1ccccc1` (stereo not drawn), the inhibition is 2.8% (inactive).

In the case of `CNc1nc(N(C)C)nc(N(C)C)n1`, the inhibition was 1.3% (inactive).

For `NC(N)=NC(=O)c1nc(Cl)c(N)nc1N`, the inhibition was -3.3% (inactive).

Consider `COc1cc(/C=C(\C#N)C(=O)N2CCc3ccccc32)ccc1O`, for which the inhibition was 0.6% (inactive).

Consider `O=C(/C=C/c1ccccc1)c1ccccc1`, for which the inhibition is -1.7% (inactive).

In the case of `C#C[C@]1(O)CC[C@H]2[C@@H]3CCC4=CC(=O)CC[C@@H]4[C@H]3CC[C@@]21CC`, the inhibition was -0.6% (inactive).

As to `CC(C)c1ccccc1OCCNC(=S)NC(=O)c1cccnc1`, the inhibition is 4.3% (inactive).

For the compound `CN/C(=C/[N+](=O)[O-])NCCSCc1ccc(CN(C)C)o1`, the inhibition is 0.1% (inactive).

On to `OCCN1CCN(CCCN2c3ccccc3Sc3ccc(C(F)(F)F)cc32)CC1`, for which the inhibition was -3.2% (inactive).

In the case of `Cc1cc(=O)oc(C)c1C(=O)NCCC(C)C`, the inhibition was -1.3% (inactive).

Turning to `Cc1ccc(S(=O)(=O)N[C@@H](Cc2ccccc2)C(=O)CCl)cc1`, the inhibition is -3.3% (inactive).

As to `CCn1c(C)cc2c(c1=O)C(c1ccccc1)C(C(=O)OC)=C(N)O2` (stereo not drawn), the inhibition was 0.3% (inactive).

For `c1cc(-c2ccncc2)ccn1`, the inhibition is 0.7% (inactive).

For `C=C(C)COc1ccc(-c2n[nH]c(C)c2-c2ccc(OC)cc2)c(O)c1`, the inhibition was -1.3% (inactive).

As to `CC1(C)CC(O)(CNCc2ccc3c(c2)OCO3)CCO1` (stereo not drawn), the inhibition was -3.2% (inactive).

For `NC(N)=NC(N)=NCCc1ccccc1`, the inhibition was -1% (inactive).

Take `CC(C)=CCC/C(C)=C/CC/C(C)=N/O`: the inhibition was -1.6% (inactive).

Consider `CN1CCN2c3ccccc3Cc3ccccc3C2C1` (stereo not drawn), for which the inhibition was 0.3% (inactive).

With `CC(=O)OCC(=O)[C@@]12OC(C)(C)O[C@@H]1C[C@H]1[C@@H]3C[C@H](F)C4=CC(=O)C=C[C@]4(C)[C@@]3(F)[C@@H](O)C[C@@]12C`, the inhibition is -3.5% (inactive).

Take `Cc1ccc2nc(NC3=NC(CC(=O)O)C(=O)N3)nc(C)c2c1` (stereo not drawn): the inhibition is -1.7% (inactive).

Consider `CCOC(=O)C1=C(N)Oc2c(c(=O)[nH]c3ccccc23)C1c1ccccc1` (stereo not drawn), for which the inhibition is 0.4% (inactive).

`CCCCN1C[C@H](O)[C@@H](O)[C@H](O)[C@H]1CO`: the inhibition is 1.9% (inactive).

Regarding `CCC1(c2ccccc2)C(=O)NCNC1=O`, the inhibition was 0% (inactive).

On to `O=C(NCCO)c1ccc2[nH]c3ccccc3c2c1`, for which the inhibition is 0.6% (inactive).

Regarding `COc1cc(C(=O)NCCc2c[nH]c3ccccc23)ccc1OCc1c(C)noc1C`, the inhibition is 3.6% (inactive).

As for `CCC[C@@H]1C[C@@H](C(=O)N[C@H]([C@@H](C)O)[C@H]2O[C@H](SC)[C@H](O)[C@@H](O)C2O)N(C)C1` (stereo partly drawn), the inhibition was 3.2% (inactive).

For `CC(C)(C)NC[C@H](O)COc1nsnc1N1CCOCC1`, the inhibition is 0.1% (inactive).

The next assay deals with Botulinum neurotoxin type A (Clostridium botulinum) (UniProt P0DPI0). Briefly: BoNT/A light chain protease inhibitors, biochemical, multiplex microsphere flow cytometry, validation set (AID 588460). The conditions noted are these: at 10 µM, stronger effect = higher value.
Botulinum neurotoxin type A (Clostridium botulinum), sequence (P0DPI0 whole entry, looked up): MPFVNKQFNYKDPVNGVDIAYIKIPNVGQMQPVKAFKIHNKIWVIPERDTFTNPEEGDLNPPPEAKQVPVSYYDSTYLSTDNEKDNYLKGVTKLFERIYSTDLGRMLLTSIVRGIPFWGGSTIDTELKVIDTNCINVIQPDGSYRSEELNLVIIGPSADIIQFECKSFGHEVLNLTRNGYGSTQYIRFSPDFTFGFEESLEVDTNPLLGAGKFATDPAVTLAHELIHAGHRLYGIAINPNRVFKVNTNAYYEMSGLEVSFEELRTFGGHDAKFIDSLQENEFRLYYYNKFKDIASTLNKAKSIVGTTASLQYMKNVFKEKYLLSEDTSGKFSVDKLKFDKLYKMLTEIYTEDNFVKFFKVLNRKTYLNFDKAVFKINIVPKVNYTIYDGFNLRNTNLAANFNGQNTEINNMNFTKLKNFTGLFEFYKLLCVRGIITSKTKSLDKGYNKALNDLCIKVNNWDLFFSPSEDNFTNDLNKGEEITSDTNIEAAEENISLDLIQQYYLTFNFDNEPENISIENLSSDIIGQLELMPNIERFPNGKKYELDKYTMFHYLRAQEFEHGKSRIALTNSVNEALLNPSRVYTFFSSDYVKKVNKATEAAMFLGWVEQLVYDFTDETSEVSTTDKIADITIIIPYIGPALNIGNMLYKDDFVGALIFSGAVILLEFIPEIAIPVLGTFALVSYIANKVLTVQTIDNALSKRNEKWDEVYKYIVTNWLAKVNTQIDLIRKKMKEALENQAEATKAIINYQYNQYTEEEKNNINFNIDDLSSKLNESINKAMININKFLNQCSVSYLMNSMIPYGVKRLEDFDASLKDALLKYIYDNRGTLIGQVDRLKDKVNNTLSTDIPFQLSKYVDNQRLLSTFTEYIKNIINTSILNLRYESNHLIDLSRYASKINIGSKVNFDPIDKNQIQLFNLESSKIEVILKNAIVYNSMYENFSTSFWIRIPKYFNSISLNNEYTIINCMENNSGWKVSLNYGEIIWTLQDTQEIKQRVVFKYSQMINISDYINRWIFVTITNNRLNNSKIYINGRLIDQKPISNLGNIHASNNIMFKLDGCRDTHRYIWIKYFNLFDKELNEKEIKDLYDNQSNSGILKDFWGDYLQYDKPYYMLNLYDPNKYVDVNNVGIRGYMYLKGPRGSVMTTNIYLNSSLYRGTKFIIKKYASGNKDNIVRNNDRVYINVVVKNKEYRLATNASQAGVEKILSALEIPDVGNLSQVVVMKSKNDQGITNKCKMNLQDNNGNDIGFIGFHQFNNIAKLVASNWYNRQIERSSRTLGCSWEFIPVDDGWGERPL
Consider `Cc1cc(NS(=O)(=O)c2ccc(N)cc2)no1`, for which the inhibition was 0.1% (inactive).

As for `Cc1ccc2c(c1)C1OCCC1C1N2C(=O)C2C(C(=O)O)C3C=CC21O3` (stereo not drawn), the inhibition was -0.8% (inactive).

In the case of `COc1ccc(C=O)c(OC)c1`, the inhibition is -0.5% (inactive).

With `CCNC1=C(Cl)C(=O)c2ccccc2C1=O`, the inhibition is -0.3% (inactive).

`CC(=O)NC1C(OCc2ccccc2)OC(COC(C)=O)C(OC(C)=O)C1OC(C)=O` (stereo not drawn): the inhibition was -1.9% (inactive).

For the compound `O=P(c1ccccc1)(c1ccccc1)c1nc(-c2ccc(Cl)cc2)oc1N1CCOCC1`, the inhibition is -1.2% (inactive).

Turning to `COc1cc(C=NCC2OCCc3ccccc32)cc(OC)c1` (stereo not drawn), the inhibition was 0.3% (inactive).

As to `COc1ccc2c3c([nH]c2c1)C1(NCC3)C(=O)Nc2ccccc21` (stereo not drawn), the inhibition is -0.7% (inactive).

On to `C[C@]12CCC(=O)C=C1CC[C@@H]1[C@@H]2[C@@H](O)C[C@@]2(C)[C@H]1CC[C@]2(O)C(=O)COC(=O)CCC(=O)O`, for which the inhibition was -2.4% (inactive).

Consider `COc1cc(C2NCCc3c2[nH]c2ccccc32)ccc1OC(C)C` (stereo not drawn), for which the inhibition was -0.5% (inactive).

For `CC(=O)OCC(=O)[C@@]1(O)[C@H](C)C[C@H]2[C@@H]3CCC4=CC(=O)C=C[C@]4(C)[C@@]3(F)[C@@H](O)C[C@@]21C`, the inhibition is 0.4% (inactive).

With `OC(C#CCN1CCCC1)(c1ccccc1)c1cccnc1` (stereo not drawn), the inhibition is -1% (inactive).

As for `CC(NC(=O)c1ccc(OC2CCN(Cc3ccccn3)CC2)cc1)c1ccccc1` (stereo not drawn), the inhibition is 0.5% (inactive).

Turning to `CNc1nc(N(C)C)nc(N(C)C)n1`, the inhibition was 0.7% (inactive).

For the compound `NC(N)=NC(=O)c1nc(Cl)c(N)nc1N`, the inhibition is -0.3% (inactive).

As for `COc1cc(/C=C(\C#N)C(=O)N2CCc3ccccc32)ccc1O`, the inhibition is 1.6% (inactive).

Take `O=C(/C=C/c1ccccc1)c1ccccc1`: the inhibition was -0.6% (inactive).

For the compound `C#C[C@]1(O)CC[C@H]2[C@@H]3CCC4=CC(=O)CC[C@@H]4[C@H]3CC[C@@]21CC`, the inhibition is -1.3% (inactive).

`CC(C)c1ccccc1OCCNC(=S)NC(=O)c1cccnc1`: the inhibition is 1.6% (inactive).

On to `CN/C(=C/[N+](=O)[O-])NCCSCc1ccc(CN(C)C)o1`, for which the inhibition was 0.1% (inactive).

On to `OCCN1CCN(CCCN2c3ccccc3Sc3ccc(C(F)(F)F)cc32)CC1`, for which the inhibition was -0.1% (inactive).

Regarding `Cc1cc(=O)oc(C)c1C(=O)NCCC(C)C`, the inhibition was -0.2% (inactive).

With `Cc1ccc(S(=O)(=O)N[C@@H](Cc2ccccc2)C(=O)CCl)cc1`, the inhibition is 1.2% (inactive).

`CCn1c(C)cc2c(c1=O)C(c1ccccc1)C(C(=O)OC)=C(N)O2` (stereo not drawn): the inhibition is -0.9% (inactive).

On to `c1cc(-c2ccncc2)ccn1`, for which the inhibition was -1.9% (inactive).

As for `C=C(C)COc1ccc(-c2n[nH]c(C)c2-c2ccc(OC)cc2)c(O)c1`, the inhibition was -0.9% (inactive).

Regarding `CC1(C)CC(O)(CNCc2ccc3c(c2)OCO3)CCO1` (stereo not drawn), the inhibition is -0.9% (inactive).

With `NC(N)=NC(N)=NCCc1ccccc1`, the inhibition is -0.8% (inactive).

As to `CC(C)=CCC/C(C)=C/CC/C(C)=N/O`, the inhibition was -0.4% (inactive).

Consider `CN1CCN2c3ccccc3Cc3ccccc3C2C1` (stereo not drawn), for which the inhibition is 0.5% (inactive).

`CC(=O)OCC(=O)[C@@]12OC(C)(C)O[C@@H]1C[C@H]1[C@@H]3C[C@H](F)C4=CC(=O)C=C[C@]4(C)[C@@]3(F)[C@@H](O)C[C@@]12C`: the inhibition was -1.4% (inactive).

Take `Cc1ccc2nc(NC3=NC(CC(=O)O)C(=O)N3)nc(C)c2c1` (stereo not drawn): the inhibition was -1% (inactive).

Consider `CCOC(=O)C1=C(N)Oc2c(c(=O)[nH]c3ccccc23)C1c1ccccc1` (stereo not drawn), for which the inhibition was 1.1% (inactive).

With `CCCCN1C[C@H](O)[C@@H](O)[C@H](O)[C@H]1CO`, the inhibition is -1% (inactive).

Turning to `CCC1(c2ccccc2)C(=O)NCNC1=O`, the inhibition is -0.9% (inactive).

Take `O=C(NCCO)c1ccc2[nH]c3ccccc3c2c1`: the inhibition is 0.1% (inactive).

On to `COc1cc(C(=O)NCCc2c[nH]c3ccccc23)ccc1OCc1c(C)noc1C`, for which the inhibition is -1.7% (inactive).

As for `CCC[C@@H]1C[C@@H](C(=O)N[C@H]([C@@H](C)O)[C@H]2O[C@H](SC)[C@H](O)[C@@H](O)C2O)N(C)C1` (stereo partly drawn), the inhibition is -1.6% (inactive).

As for `CC(C)(C)NC[C@H](O)COc1nsnc1N1CCOCC1`, the inhibition is 0% (inactive).
